HEK293 tox – Cytotoxic Profiling in HEK 293 Cell Line of Diverse Libraries Using Quantitative High-Throughput Screening; AID 1345083, 2018; Potency, µM (series often up to 115 µM), hits mostly inhibitors; HEK 293 viability, ATP luminescence (CellTiter-Glo), 48-72 h; 94,000 compounds, 6.6% hits; further: nearly all actives have a fitted effect of over 60% in size
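HEK 293 cells at 250 cells/well were exposed to compounds by pintool transfer for 48 or 72 hr at 37 degree Celsius, 5% CO2. Viability was read as ATP-coupled luminescence with CellTiter-Glo after 10 min at room temperature.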
NIH3T3 tox – Cytotoxic Profiling in NIH 3T3 Cell Line of Diverse Libraries Using Quantitative High-Throughput Screening; NIH 3T3 viability, CellTiter-Glo ATP luminescence, 48-72 h; Potency, µM (series often up to 96.7 µM), usual class: inhibitors; 94,000 compounds, 4.3% hits; further: nearly all actives have a fitted effect of over 55% in size
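ATP-dependent luminescence (CellTiter-Glo) served as the viability signal for NIH 3T3 cells treated with compound for 48 or 72 hr at 37 °C.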
NPR1 antag – Natriuretic polypeptide receptor (hNpr1) antagonism - Primary qHTS. Atrial natriuretic peptide receptor 1 (Homo sapiens), P16066. 76,000 compounds, 1.6% hits. HEK293 hNpr1 GloSensor cGMP, ANP-stimulated luminescence. Potency, µM (doses to about 46.3 µM), actives largely listed as inhibitors. AID 1347048, 2019; calls by dose curve; further: nearly all actives have a fitted effect of over 60% in size
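HEK293 cells stably expressing human Npr1 and cGMP GloSensor pGS-40F, loaded 2 h with 2% GloSensor reagent, given compound 30 min at room temperature. Luminescence read before and 20 min after 0.1 nM hNppA.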
GPT2 inh – Primary qHTS assay for inhibitors of Glutamate pyruvate transaminase 2 (GPT2); Alanine aminotransferase 2 (Homo sapiens), Q8TD30; Potency, µM (top dose mostly 57.7 µM), most hits filed as inhibitors; 100,000 compounds, 0.25% hits; AID 1671188, 2021; Recombinant GPT2, coupled pyruvate oxidase/HRP Amplex Red fluorescence; further: nearly all actives have a fitted effect of over 60% in size
Target sequence (Q8TD30 whole entry, looked up): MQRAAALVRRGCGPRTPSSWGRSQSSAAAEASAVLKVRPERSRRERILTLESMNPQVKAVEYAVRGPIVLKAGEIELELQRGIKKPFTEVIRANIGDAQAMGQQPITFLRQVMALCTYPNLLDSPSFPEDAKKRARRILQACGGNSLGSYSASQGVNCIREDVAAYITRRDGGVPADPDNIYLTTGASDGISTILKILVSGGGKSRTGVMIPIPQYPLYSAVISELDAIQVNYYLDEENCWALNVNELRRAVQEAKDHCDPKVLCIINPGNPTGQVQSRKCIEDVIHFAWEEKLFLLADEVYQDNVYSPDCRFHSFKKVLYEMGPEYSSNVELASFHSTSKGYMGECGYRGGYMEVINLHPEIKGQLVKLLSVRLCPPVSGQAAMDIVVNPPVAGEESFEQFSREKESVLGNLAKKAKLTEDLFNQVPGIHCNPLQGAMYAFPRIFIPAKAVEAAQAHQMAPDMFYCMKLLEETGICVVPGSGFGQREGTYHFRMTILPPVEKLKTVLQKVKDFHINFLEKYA
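Recombinant GPT2 (10ng/uL) with 250uM a-KG and 2mM L-alanine, 30 min at room temperature, in HEPES pH 7.5 buffer. Pyruvate detected by pyruvate oxidase/HRP/Amplex Red fluorescence after 30 min in the dark; AOA (50uM) as positive control.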
FLuc inh-1 – Firefly luciferase inhibition profiling of diverse chemical library using quantitative high-throughput screening; Luciferin 4-monooxygenase (Photinus pyralis), P08659; purified P. pyralis luciferase, luminescence, biochemical; Potency, µM (highest dose often 115 µM), hits mostly inhibitors; 76,000 compounds, 2.5% hits; further: nearly all actives have a fitted effect of over 65% in size
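Biochemical qHTS: compound (6-point titration) added to 10uM D-luciferin plus 10uM ATP in Tris acetate pH 7.5 buffer with Mg, Tween-20 and BSA, then purified enzyme at 10nM; light output imaged.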
FLuc SDR no ATP – Firefly luciferase (FLuc-C-HiBiT) SDR gain of signal screen - without ATP; shares compounds with FLuc inh-1; Purified FLuc-C-HiBiT, Nano-Glo HiBiT luminescence, no ATP; Potency, µM (titrated, usually from 32.7 µM), hits mostly activators; 1,300 compounds, 7.8% hits; further: nearly all actives have a fitted effect of over 55% in size
FLuc SDR ATP – Firefly luciferase (FLuc-C-HiBiT) SDR gain of signal screen - plus ATP | shares compounds with FLuc inh-1 | purified FLuc-C-HiBiT + ATP, HiBiT complementation luminescence | Potency, µM (series often up to 32.7 µM), usual class: activators | 1,300 compounds, 8.7% hits | AID 1963319, 2024;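 further: signal reports ligand binding via conformational change of the enzyme rather than luciferase catalysis; nearly all actives have a fitted effect of over 55% in size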
FLuc inh-2 – Firefly luciferase (FLuc-C-HiBiT) enzymatic inhibition screen - Functional assay; shares compounds with FLuc inh-1; purified FLuc-C-HiBiT enzyme, luciferin luminescence; Potency, µM (top dose mostly 32.7 µM), hits mostly inhibitors; 1,300 compounds, 42% hits; AID 1963320, 2024; further: nearly all actives have a fitted effect of over 70% in size
Hits are given with their value; i = inactive; ? = inconclusive; nt = no result given; [ ] = dose if it differs, or a comment. This is a sample that favours compounds with a hit; in the whole collection about 10% have one here. Unless noted, the call rests on the fitted dose curve; in most records, active means well fitted curve in the direction sought with a large enough effect; inconclusive means small, poorly fitted or top-dose-only effect, or another doubt; inactive means no such curve, though single readings can be large; an effect the other way counts as inactive or inconclusive.

SMILES	HEK293 tox	NIH3T3 tox	NPR1 antag	GPT2 inh	FLuc inh-1	FLuc SDR no ATP	FLuc SDR ATP	FLuc inh-2
CC(CCc1ccccc1)NC(=O)C1CN(C2CCCCC2)C(=O)N1 (stereo not drawn)	?	?	nt	i	nt	nt	nt	nt
O=C(NCc1cccs1)c1ccc2oc(-c3ccnc(Cl)c3)nc2c1	?	?	nt	i	nt	nt	nt	nt
O=C(Nc1ccccc1)N1CCCC(C(=O)N2CCCC(c3nc4ccncc4[nH]3)C2)C1 (stereo not drawn)	i	i	nt	i	nt	nt	nt	nt
COc1ccc(-c2nc(C)c(CCNC(=O)c3c(F)cccc3F)s2)cc1	nt	nt	nt	nt	nt	i	i	i
O=C1N(C2CCN(S(=O)(=O)c3cccnc3)CC2)C(c2ccccc2)C12CCCC2 (stereo not drawn)	?	?	nt	i	nt	nt	nt	nt
CC(=O)NC1(C)CN(Cc2ccc(-c3ccc(Oc4ccccc4)cc3)s2)C1	28µM	28µM	16µM	i	13µM	i	i	?
CCOC(=O)c1ccc(NC(=O)N2Cc3[nH]cnc3C[C@H]2c2nc(-c3ccncc3)no2)cc1	i	?	i	i	i	nt	nt	nt
COc1ccc(-c2cc3c(=O)n(CCNC(=O)Cc4cccs4)ccn3n2)cc1	?	?	i	i	8.91µM	?	?	?
CC(C)(C)c1ccc(C(=O)Nc2ccc(C(O)[C@H]3COCC(=O)N3Cc3ccccc3)cc2)cc1 (stereo partly drawn)	?	22µM	?	i	11µM	i	i	i
COc1ccc(NC(=O)Nc2cccc(-c3ccc(N4CCOCC4)nn3)c2)cc1F	?	i	10µM	i	0.398µM	?	?	0.881µM
Cc1ccc(NC(=O)c2nc3sccn3c2-c2ccc(F)cc2)cc1	?	?	nt	i	nt	nt	nt	nt
CCC(C)C1=NS(=O)(=O)c2cc(NC(=O)C(C)C)ccc2N1c1ccccc1 (stereo not drawn)	i	?	i	i	i	nt	nt	nt
C=CCN(C)C(=O)[C@@H](C)C1CC[C@@]2(C)Cc3sc(NC(=O)CN(C)C)nc3[C@@H](C)[C@@H]2[C@H]1O (stereo partly drawn)	i	i	i	i	13µM	i	i	i
O=C1NCc2ccccc2CC12CCN(CCc1ccccc1)CC2	?	i	nt	i	nt	nt	nt	nt
COc1ccc(-c2cn3nc(SCC(=O)Nc4ccccc4F)ccc3n2)cc1	nt	nt	nt	nt	nt	?	i	?
Cc1nc2c(c(-c3ccc(O)cc3)n1)CN(Cc1ccc(C(F)(F)F)cc1)CC2	?	i	i	i	i	nt	nt	nt
O=C(CC1CCCC1)N1CCCCCC1c1nc(-c2cccnc2)no1 (stereo not drawn)	?	i	i	i	i	nt	nt	nt
COc1cccc(CNC(=O)Nc2cccn3nc(C)nc23)c1	i	i	i	i	i	nt	nt	nt
Cc1ccc(/C=C/c2nc3ccccc3n2S(=O)(=O)c2ccc(Br)cc2)cc1	nt	nt	nt	nt	nt	1.76µM	?	0.624µM
O=C(NCc1ccc(Cl)cc1)c1ccc2nnc(Cc3ccco3)n2c1	i	?	nt	i	nt	nt	nt	nt
O=C(Cc1cccc(F)c1)N1CC(Oc2ccc(-c3nc(-c4ccccc4)no3)cc2)C1	?	i	7.9µM	i	2µM	i	i	?
COc1ccc(CN2CC(C(C)(C)C)Oc3nc(C)ccc3C2=O)cc1 (stereo not drawn)	i	?	nt	i	nt	nt	nt	nt
O=C(NC1CCCN(c2cc(-c3ccc(Cl)cc3)[nH]n2)C1)c1ccc2ncccc2c1 (stereo not drawn)	?	?	?	i	1.8µM	i	i	5µM
CC(c1ccc(-c2ccc(N3CCN(C)CC3)nn2)cc1)N1CCCCC1 (stereo not drawn)	?	i	i	i	i	nt	nt	nt
O=C(CCn1ccn2nc3c(c2c1=O)CCCC3)NC1CCCC1	i	i	i	i	i	nt	nt	nt
SMILES	HEK293 tox	NIH3T3 tox	NPR1 antag	GPT2 inh	FLuc inh-1	FLuc SDR no ATP	FLuc SDR ATP	FLuc inh-2
Cc1cccc(-c2cccc(CN3CCC(NC(=O)C4CC4)CC3)c2)c1	?	?	nt	i	nt	nt	nt	nt
CCO[C@H]1CN(C(=O)CCCc2nc(-c3ccccc3OC)no2)C[C@@H]1O	i	i	i	i[11.5 µM]	i	nt	nt	nt
COc1cccc(Nc2cc3c(cn2)CN(C(C)=O)CCN3)c1	?	?	i	i	1.8µM	?	?	9µM
Cc1ccc(C(=O)Nc2ccc3oc(-c4cccnc4)nc3c2)c(Cl)c1	nt	nt	nt	nt	nt	i	i	?
CC1(C(=O)NCC2CC2)COCc2cnc(Nc3ccccc3)nc21 (stereo not drawn)	?	i	i	i	i	nt	nt	nt
O=C(NC1CCCCC1)c1cc(-c2cc(Cl)cc(Cl)c2)c2nncn2n1	i	?	nt	i	nt	nt	nt	nt
O=C(CSc1nccn1Cc1ccco1)Nc1ccc(OC(F)(F)F)cc1	nt	nt	nt	nt	nt	i	i	?
CSc1cccc(NC(=O)c2ccc3c(c2)N(C)C2CCCN2C3=O)c1 (stereo not drawn)	?	i	i	i	14.1µM	i	?	?
COc1ccc(CNC(=O)Cn2cccc2C(=O)c2ccccc2C)cc1	nt	nt	nt	nt	nt	i	i	i
COCCn1c(=O)c(C(=O)N2CCN(C(=O)COC)CC2)nc2cccnc21	i	i	nt	i	nt	nt	nt	nt
CN1c2cc(C(=O)Nc3cccc(Cl)c3)ccc2C(=O)N2CCCCCC21 (stereo not drawn)	?	?	i	i	10µM	i	i	?
Cc1ccc(C2Cn3nnc(C(=O)N4CCN(C(=O)c5cccs5)CC4)c3CO2)cc1 (stereo not drawn)	i	?	i	i	i	nt	nt	nt
O=C(c1ccccc1F)N1CCC(C(=O)N2CCCC(c3nc4ncccc4[nH]3)C2)CC1 (stereo not drawn)	i	i	nt	i	nt	nt	nt	nt
Cn1ncc2c(C(=O)Nc3ccccc3F)cc(-c3cccc(F)c3)nc21	i	i	nt	nt	nt	nt	nt	nt
O=C1c2cnc(-c3cccc(C(F)(F)F)c3)nc2OCCN1CC1CC1	?	?	?	i	3.2µM	?	?	9µM
CC(=O)N1CC2(CCN(Cc3ccc(Cl)cc3)C2)Cc2ccccc21 (stereo not drawn)	?	i	nt	i	nt	nt	nt	nt
Cc1cc(C)cc(-c2ccc(CN3CCCC3C(=O)NCc3cccs3)cc2)c1 (stereo not drawn)	?	?	nt	i	nt	nt	nt	nt
COc1ccc(-c2ccc(C(=O)NC3CCCC3)cc2)nn1	?	i	nt	nt	nt	nt	nt	nt
CCCS(=O)(=O)N1CCCC1c1noc(COc2ccc(C)cc2)n1 (stereo not drawn)	i	i	i	i	i	nt	nt	nt
